PubChem BioAssay (NCI)
This is part of a sample that, as a whole, favours compounds with a hit. Of some 83,000 tested, about 20% had one in any assay.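 Interpretation: 100, growth as untreated; towards 0, rising growth inhibition; 0, no net growth; 0 to -100, cell death. Compounds scoring below 10 were considered active.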 A number with no mark means an inactive call. Calls of active or inactive are those of the source.

What was measured:
Experiment in all cases: NCI-60 one-dose screen, 48 h (100 = growth as untreated, 0 = no growth, -100 = all killed)
Settings in all cases: 10 µM unless noted
[1] = tested on: DU-145 prostate
[2] = tested on: K-562 leukemia
[3] = tested on: MALME-3M melanoma
[4] = tested on: MDA-MB-231 breast
[5] = tested on: SF-268 CNS
[6] = tested on: SF-295 CNS
[7] = tested on: SF-539 CNS
[8] = tested on: UACC-257 melanoma
[9] = tested on: M14 melanoma
[10] = tested on: HCT-15 colon
[11] = tested on: HT29 colon
[12] = tested on: SNB-75 CNS
[13] = tested on: SNB-19 CNS
[14] = tested on: U251 CNS
[15] = tested on: PC-3 prostate
[16] = tested on: SK-MEL-5 melanoma
[17] = tested on: UACC-62 melanoma
[18] = tested on: LOX IMVI melanoma
[19] = tested on: SK-MEL-28 melanoma

Structure (SMILES) | growth [1] | growth [2] | growth [3] | growth [4] | growth [5] | growth [6] | growth [7] | growth [8] | growth [9] | growth [10] | growth [11] | growth [12] | growth [13] [%] | growth [14] | growth [15] | growth [16] | growth [17] | growth [18] | growth [19]
O=C(Nc1ccc2ncnc(Nc3ccc(Oc4cccc(F)c4)c(Cl)c3)c2c1)c1ccc(CN2CCOCC2)cc1 | 39.6% | 8.98% (active) | 38.9% | 46.1% | 49% | 27.3% | 53.2% | 53.1% | 14.7% | 11.2% | 20.9% | 55.8% | 50.8 | 36.5% | 14.6% | 4.82% (active) | 53.5% | 8.89% (active) | 52.2%
CSc1nnc2c(=O)n(C)c(=O)n(C)c2n1 | 100% | 86.1% | 114% | 105% | 108% | 130% | 109% | 123% | 102% | 100% | 111% | 100% | 97.5 | 97.2% | 83.2% | 106% | 95.8% | 83.5% | 95.5%
Clc1ccc(C2CC(c3cccc(Nc4ccncc4)c3)=NN2c2ccc(Cl)cc2)cc1 (centres undefined) | 17.6% | -1.93% (active) | -64.4% (active) | 19% | 60.2% | -79.2% (active) | 71.2% | 64.7% | -80.1% (active) | -71.6% (active) | -5.47% (active) | 70.7% | 67.8 | -49.7% (active) | 17% | 33.8% | 98% | -97.2% (active) | -92.3% (active)
Clc1ccc(C2CC(c3cccc(Nc4ccncc4)c3)=NN2c2ccccc2)cc1 (centres undefined) | 56.7% | 0.432% (active) | -72% (active) | 75.2% | 82.1% | 70% | 71.5% | 34.5% | -80.6% (active) | -48.4% (active) | -9.64% (active) | 76.2% | 79.7 | -11.4% (active) | 36% | 68.6% | 93.9% | 25.6% | 9.8% (active)
COc1ccc(C2=NN(C(C)=O)C(c3cn(Cc4ccc(Cl)cc4)c4ccccc34)C2)cc1 (centres undefined) | 97.4% | 52.6% | 72.2% | 78.7% | 79.9% | 85.6% | 82.1% | 81.7% | 99.4% | 81.6% | 90.1% | 79.2% | 76 | 84.5% | 59.9% | 85.6% | 66.6% | 89.3% | 94%
CN(Cc1ccccc1)c1nc(Cl)c(C2CC(c3ccc(Cl)cc3)=Cc3[nH][nH]c(=O)c32)s1 (centres undefined) | 104% | 42.5% | 104% | 113% | 92.1% | 90.2% | 88.1% | 102% | 107% | 90.1% | 112% | 88.1% | 104 | 93.4% | 79.7% | 88.2% | 89% | 79.9% | 103%
COC(=O)Nc1nc2ccc(C(=O)c3cccc(I)c3)cc2[nH]1 | 5.95% (active) | 6.18% (active) | 31.3% | -3.99% (active) | 22.4% | 12% | -25.8% (active) | 61.4% | 1.39% (active) | 11.8% | 2.12% (active) | -15.3% (active) | 33.6 | 13.6% | 20.9% | -33.9% (active) | 24.8% | 16.6% | 49.4%
Clc1cc(Cl)cc(N2N=C(c3cccc(Nc4ccncc4)c3)CC2c2ccc(Br)cc2)c1 (centres undefined) | 35.2% | 1.66% (active) | 23.7% | 57.1% | 77.1% | 36.9% | 76.6% | 79.4% | 108% | -66.5% (active) | -12.2% (active) | 78.3% | 85.8 | -29.8% (active) | 33.3% | 79% | 102% | -88.4% (active) | -21.8% (active)
COc1cccc(/C=C2\COc3ccc(-c4ccccc4)cc3C2=O)c1 | -40.2% (active) | -2.92% (active) | 101% | 32.3% | 4.23% (active) | -44.8% (active) | -29.8% (active) | 49.2% | 23.6% | -36.9% (active) | 12.9% | 10.9% | 64.7 | -56.1% (active) | 19.4% | 24% | 38% | -85.5% (active) | -36.5% (active)
COc1ccc(CNC(=O)COc2ccc(/C=N/Nc3nc4ccccc4s3)cc2)cc1 | -49.1% (active) | 34.8% | 24.1% | 10.2% | 19.9% | 47.4% | 21.1% | 53.8% | 54% | 31% | 35.5% | -2.77% (active) | 36.8 | 21.6% | 15.5% | 23.6% | 34% | 46.5% | 35.2%
O=C(Nc1nc2ccc(C(=O)N3CCN(c4ccc(Cl)c(Cl)c4)CC3)cc2s1)c1ccc(NCCc2ccccc2)c([N+](=O)[O-])c1 | 101% | 84.2% | 86.8% | 86.2% | 97% | 96.4% | 101% | 99.4% | 98.5% | 98.3% | 100% | 98.1% | 100 | 102% | 92.4% | 87.9% | 78.1% | 98.3% | 105%
Nc1ncc(C#Cc2cncc(NC(=O)c3cccc(C(F)(F)F)c3)c2)c2cccnc12 | 43.7% | 7.45% (active) | -6.22% (active) | 36% | 58.4% | 61.2% | 43.8% | 71.7% | 18.2% | 56.6% | 27.4% | 60.7% | 94.9 | 53.5% | 49.9% | 34% | 55.7% | 5.77% (active) | 33.6%
OC1(c2ccc(Cl)c(C(F)(F)F)c2)CCN(CCCC(c2ccc(F)cc2)c2ccc(F)cc2)CC1 | -97% (active) | -20.2% (active) | -75.3% (active) | -87.6% (active) | -90% (active) | -85.3% (active) | -74.6% (active) | -85.6% (active) | -84.8% (active) | -78.5% (active) | -88.1% (active) | -66.3% (active) | 12.1 | -93.1% (active) | -65.5% (active) | -93.5% (active) | -92.6% (active) | -96.1% (active) | -94.4% (active)
C[C@@H]1CN(Cc2ccc(/C=C/c3n[nH]c4ccc5nc(-c6cn[nH]c6C(F)(F)F)c6c(c5c34)CCCC6)cc2)C[C@H](C)O1 | 27.7% | 10.4% | 41.2% | 12.9% | 36.5% | 38.4% | 7.28% (active) | 75.5% | 18.9% | 7.35% (active) | 7.17% (active) | -4.9% (active) | 57.1 | 46.1% | 22.7% | 40.3% | 44.3% | 8.23% (active) | 40.6%
COc1cc(NCC(O)CN(CC(C)C)C2CCCC2)c2ncccc2c1 (centres undefined) | 98.4% | 73.2% | 147% | 66.8% | 82.7% | 92.2% | 99.8% | 85.5% | 95.8% | 84.2% | 78.3% | 103% | 101 | 79.9% | 68.8% | 93.1% | 98.9% | 82.7% | 103%
COc1cc(OC)cc(C2C3=C(COC3=O)Nc3cc(OC)ccc32)c1 (centres undefined) | -30.2% (active) | 11.9% | 71.6% | -7.98% (active) | 18.1% | 10.9% | 1.4% (active) | 45.5% | 3.85% (active) | 11.3% | 0.152% (active) | 40.7% | 36.2 | 16.2% | 29.3% | -24.3% (active) | 36% | 25.8% | 63.5%
